Experimental findings from PubChem BioAssay AID624169 (The Scripps Research Institute Molecular Screening Center, 2012) are described below.

Out of some 360,000 compounds screened, about 2,400 (0.67%) were called active. The list comes from a sample in which actives are over-represented; it also holds similar structures and randomly drawn compounds. A number with no mark means an inactive call.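 How the source made its calls: active means activation above a run cutoff, the mean activation of all tested compounds plus 3 SD (cut at about 14% in these data); inactive means the rest.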

Chain of 5-hydroxytryptamine receptor 2A (Mus musculus) (P35363 whole entry, looked up): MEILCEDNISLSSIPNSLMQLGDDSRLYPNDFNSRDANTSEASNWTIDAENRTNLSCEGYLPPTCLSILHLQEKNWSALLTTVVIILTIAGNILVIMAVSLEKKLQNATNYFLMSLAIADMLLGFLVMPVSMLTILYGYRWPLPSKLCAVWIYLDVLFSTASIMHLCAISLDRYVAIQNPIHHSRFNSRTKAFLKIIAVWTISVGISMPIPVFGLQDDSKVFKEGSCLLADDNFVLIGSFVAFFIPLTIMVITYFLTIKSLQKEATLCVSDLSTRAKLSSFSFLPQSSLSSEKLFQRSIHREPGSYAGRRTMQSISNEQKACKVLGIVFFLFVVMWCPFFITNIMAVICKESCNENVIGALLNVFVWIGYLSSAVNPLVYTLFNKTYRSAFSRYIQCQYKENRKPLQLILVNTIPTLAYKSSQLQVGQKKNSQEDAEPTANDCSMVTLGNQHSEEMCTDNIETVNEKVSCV

This experiment addresses 5-hydroxytryptamine receptor 2A (Mus musculus) (UniProt P35363). Description: activation of mouse 5-HT2A receptor – cell-based, luminescence, primary screen (AID 624169).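 Further: 0% = plate median of compound wells and 100% = 30 µM serotonin.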 The note with it: CHO-K1 mHTR2A beta-arrestin complementation, at 7.6 µM, active compounds read high, percent of 30 µM serotonin response.
In the case of `Cc1ccc(CN2CCN(/N=C/c3cccnc3)CC2)c(C)c1`, the activation was -3.83%.

With `O=C(COC(=O)/C=C/c1cccc(Cl)c1)NCCc1ccccc1`, the activation was -2.95%.

For `Cc1ccc(C(=O)N/C(=C/c2cccs2)C(=O)NCC2CCCO2)cc1` (stereo not given), the activation is 6.31%. Turning to `O=C(CSc1nnc(N2CCOCC2)n1-c1cccc(F)c1)N1CCN(c2ccccn2)CC1`, the activation was -5.52%. For `CCc1ccc2nc(Nc3ncc(C(C)=O)c(C)n3)nc(C)c2c1` the value was -1.39%. For `O=C(c1ccc(Br)o1)N1CCN(CCOc2ccccc2)CC1` the value was -0.54%.

Regarding `NNc1cccc(C=Cc2ccccc2)cc1=O`, the activation was 15.7% (active).

For `COC(=O)c1ccc(NS(=O)(=O)c2cc3c4c(c2)C(C)C(=O)N4CCC3)cc1` (stereo not given), the activation was 2.55%. For `O=C(COC(=O)c1cc(S(=O)(=O)N2CCOCC2)ccc1F)NC1CC1` the value was 20.8% (active). Consider `COc1ccc(NC(=O)CSc2nc(SC)ns2)c(OC)c1`, for which the activation was 0.26%. To `CC(=O)OCCOCn1cnn2c(=O)c(Br)c(C)nc12` belongs 1.26%. Take `CCc1ccc(N2CC(C(=O)Nc3ccc(S(=O)(=O)Nc4nccs4)cc3)CC2=O)cc1` (stereo not given): the activation was -3.72%.

`O=C(CCCN1C(=O)c2cccc3cccc(c23)C1=O)N1CCN(Cc2ccc3c(c2)OCO3)CC1`: the activation was -3.63%. To `CC1CCCCC1NC(=O)CCS(=O)(=O)c1ccc2c(c1)NC(=O)CO2` (stereo not given) belongs 1.84%.

Take `COc1ccc(OC)c(C(O)c2ncc(-c3cccc(C(F)(F)F)c3)[nH]2)c1` (stereo not given): the activation was -2.32%. As to `COC(=O)[C@@]1(Cc2ccc(F)cc2)[C@H]2c3cc(C(=O)N4CCCC4)n(Cc4ccc(OC(F)(F)F)cc4)c3C[C@H]2CN1C(=O)c1ccccc1`, the activation was 1.1%. As to `O=C(CN1CCC(O)(c2cccc(C(F)(F)F)c2)CC1)NCCc1ccccc1`, the activation was -1.29%. Turning to `COc1ccc(/C(O)=C2/C(=O)C(=O)N(c3nc(C)c(C)s3)C2c2ccco2)cc1` (stereo not given), the activation is 0.59%. Regarding `O=[N+]([O-])c1ccc2oc(-c3cccc(O)c3)nc2c1`, the activation was -2.7%. In the case of `C=CCNC(=O)CC12CC3CC(C1)CC(CC(=O)NCC=C)(C3)C2`, the activation is -3.65%. For the molecule `CCOC(=O)c1cccc(NC(=O)C2CCN(c3ncnc4c3nc3n4CCCCC3)CC2)c1`, the activation was -3.05%. As to `COc1ccc(C(C)(C)C)cc1NC(=O)CCN1C(=O)C2CCCCC2C1=O` (stereo not given), the activation was -4.43%. As for `C[C@@H]1CN([C@@H](C)CO)C(=O)c2cc(Br)cnc2O[C@H]1CN(C)Cc1ccc(-c2ccccc2)cc1`, the activation was -1.74%. As for `COc1ccccc1C(c1nnnn1CC1CCCO1)N1CCN(c2ccccc2)CC1` (stereo not given), the activation was -1.76%. Consider `C=CCn1c(=NC(=O)c2ccc(S(=O)(=O)N3CCCC3)cc2)sc2cc(NC(C)=O)ccc21`, for which the activation is 1.21%. For the molecule `COc1ccc(-c2cc(C(=O)N3CCN(Cc4ccc5c(c4)OCO5)CC3)on2)cc1OC`, the activation was -7.64%.

Consider `CC(C)Cc1oc(C(=O)O)cc1CN`, for which the activation was -1.78%. On to `N#CC1=C(SCc2ccc(C#N)cc2)N=C(N)C(c2nc(-c3ccccc3)cs2)C12CCCCC2` (stereo not given), for which the activation was -0.07%. Consider `Cc1oc2cc(Br)c(O)c(Br)c2c1C(=O)c1ccccc1`, for which the activation was 16% (active). For `COc1cc(Cl)ccc1OCc1cc(C(=O)N(C)CCc2c(C)n[nH]c2C)no1` the value was -10.7%. For `Cc1ccc(CCNC(=O)CN2C(=O)CSc3ccc(S(=O)(=O)N4CCOCC4)cc32)cc1` the value was -3.24%. Consider `COc1ccccc1CNC(=O)[C@@H]1CCCN1C(=O)[C@@H]1Cc2ccccc2CN1C(=O)OC(C)(C)C`, for which the activation was -8.22%. For `O=C1CCc2cc(S(=O)(=O)N3CCC(C(=O)NCc4ccccc4Cl)CC3)ccc2N1`, the activation was 19.6% (active).

For `COCCN(Cc1cc2cc3c(cc2nc1Cl)OCO3)C(=O)c1cccc(C)c1`, the activation is 16.6% (active). To `COc1ccc(-c2nnc3n2CCCCC3)cc1` belongs -2.42%; to `CCOC(=O)c1cccc(NC(=O)C2CCCN(S(=O)(=O)c3cnc[nH]3)C2)c1` (stereo not given), 9.95%.

Turning to `O=C(CNC(=O)c1cc(=O)[nH]c2ccccc12)Nc1ccc(F)c(F)c1`, the activation is -0.64%. For `O=C(c1ccncc1)N1CCN(c2ccc3ccccc3n2)CC1` the value was 25.6% (active); for `COc1ccc(N)cc1NC(=O)CN1CCOCC1`, -3.94%; for `Cc1nc2ccc(NC(=O)C3CCCCC3)cc2s1`, 5.67%. For `Nc1c(N(Cc2ccco2)C(=O)c2cccc(F)c2)c(=O)[nH]c(=O)n1Cc1ccccc1` the value was 16.4% (active); for `CSc1ncnc2c1ncn2CCCNCC(C)c1ccccc1` (stereo not given), -3.42%; for `Cc1ccc2[nH]cc(CCCN3C(=O)c4ccccc4C3=O)c2c1`, -2.51%. For the molecule `Cc1cccc(C(=O)N[C@H](C(=O)NCc2cccs2)C(C)C)c1`, the activation was 5.5%. For `COc1ccc(C(=O)Nc2c(N)nc(SCC(=O)N3CCC(C)CC3)[nH]c2=O)cc1OC` the value was 3.82%; for `COc1ccc2[nH]cc(CCN3C(=O)c4ccc(C(=O)O)cc4C3=O)c2c1`, 19.3% (active); for `Cc1cccc(CN2CCN(C3CN(Cc4ccccc4)S(=O)(=O)C3)CC2)c1` (stereo not given), 20.9% (active). As to `O=C(Cc1ccccc1)n1nc(-c2ccccc2)nc1NCc1ccco1`, the activation is 17.4% (active). Take `COc1cc(NC(=O)C2CCN(c3cnccn3)CC2)cc(OC)c1`: the activation was -2.92%. Take `COc1ccc(NS(=O)(=O)c2cc(C(=O)Nc3ccccc3C(=O)O)ccc2C)cc1`: the activation was 17.9% (active). `COC(=O)c1ccc(CN2C(=O)C(Cc3ccccc3)ON=C2c2ncccc2C)o1` (stereo not given): the activation is 0.18%. Turning to `O=C(NCc1ccccc1Cl)C1CCN(S(=O)(=O)N2CCOCC2)CC1`, the activation is 2.15%.

As for `COCCCn1cc(CN2CC(N(C)C)CS2(=O)=O)nn1` (stereo not given), the activation is 5.48%. For `N#Cc1c(NC(=O)C2CC(Cl)=CCC2C(=O)O)sc2c1CCCCC2` (stereo not given) the value was 5.86%; for `CSc1nsc(SCC(=O)Nc2cc(C(=O)O)ccc2C)n1`, 15.6% (active); for `O=C1CCCC(O)=C1C=NCCc1ccccc1`, 2.15%. To `Cc1ccccc1CN1CCC(C(=O)Nc2ccc(Oc3cccnc3)cc2)CC1` belongs -1.91%; to `COc1ccc(S(=O)(=O)NC(C)c2ccccc2)cc1C(=O)N1CCCCC1` (stereo not given), 4.88%; to `CC(=O)Nc1ccc(S(=O)(=O)N2CCC(N(C)CCC(C)C)CC2)cc1`, 6.97%. For `COC(=O)c1ccccc1OCC(=O)N1CCN(c2ccc(Cl)cc2)CC1` the value was 3.93%.
